Results filed as inconclusive are left out. Active and inactive are the calls of the source. The call rests on the fitted dose curve; in most records, active means well fitted cell-killing curve with a large enough effect; inconclusive means small, poorly fitted or top-dose-only effect, or effect the other way; inactive means flat fitted curve, though single readings scatter.
What was measured:
Experiment in all cases: Primary qHTS to identify gynecologic anti-cancer compounds using libraries of approved drugs and bioactive compounds (AID 1345084); further: nearly all actives have a fitted effect of over 55% in size
[1] = test system: C33A; settings: Gynecologic cancer cell panel viability, ATPlite luminescence, 48 h; series mostly up to 57.5 µM
Method in brief: (§1)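 48 h compound exposure at 37 C, 5% CO2; five-point qHTS. ATPlite luminescence readout of cell ATP.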

[2] = test system: CASKI; settings: Gynecologic cancer cell panel viability, ATPlite luminescence, 48 h; series mostly up to 57.5 µM
Method in brief: as §1

[3] = test system: Es-2; settings: Gynecologic cancer cell panel viability, ATPlite luminescence, 48 h; series mostly up to 57.5 µM
Method in brief: as §1

[4] = test system: HeLa; settings: Gynecologic cancer cell panel viability, ATPlite luminescence, 48 h; series mostly up to 57.5 µM
Method in brief: as §1

[5] = test system: Hek293T; settings: Gynecologic cancer cell panel viability, ATPlite luminescence, 48 h, control line for the selectivity index; series mostly up to 57.5 µM
Method in brief: as §1

[6] = test system: JEG-3; settings: Gynecologic cancer cell panel viability, ATPlite luminescence, 48 h; series mostly up to 57.5 µM
Method in brief: as §1

[7] = test system: OV90; settings: Gynecologic cancer cell panel viability, ATPlite luminescence, 48 h; series mostly up to 57.5 µM
Method in brief: as §1

[8] = test system: PA-1; settings: Gynecologic cancer cell panel viability, ATPlite luminescence, 48 h; series mostly up to 57.5 µM
Method in brief: as §1

[9] = test system: Tov-21-G; settings: Gynecologic cancer cell panel viability, ATPlite luminescence, 48 h; series mostly up to 57.5 µM
Method in brief: as §1

[10] = test system: Tov112D; settings: Gynecologic cancer cell panel viability, ATPlite luminescence, 48 h; series mostly up to 57.5 µM
Method in brief: as §1

[11] = test system: SKOV3; settings: Gynecologic cancer cell panel viability, ATPlite luminescence, 48 h; series mostly up to 57.5 µM
Method in brief: as §1

Measured: Potency

CC(C)(N)c1ncc(-c2ccc(OC(F)(F)F)cc2)[nH]1
not listed: [11]
inactive: all other assays above

CCO[C@H]1CN(C2CCC(O)(c3ccc4c(c3)OCO4)CC2)C[C@@H]1NC(=O)CNC(=O)c1cccc(C(F)(F)F)c1 (some centres not stated)
not listed: [11]
inactive: all other assays above

O=C(Nc1cccnc1)c1cc(-c2ccnc(F)c2)ccc1OCc1ccccc1
not listed: [11]
inactive: all other assays above

CCC[C@H](N[C@H]1CCc2cc(F)cc(F)c2C1)C(=O)Nc1cn(C(C)(C)CNCC(C)(C)C)cn1
inactive: all assays above

CCc1ccc(-c2nc(CSCC(=O)NCCc3ccccc3)c(C)o2)cc1
not listed: [11]
inactive: all other assays above

C=CC(C)(O)CC[C@@H]1[C@@]2(C)CCCC(C)(C)C2CC[C@@]1(C)O (some centres not stated)
not listed: [11]
inactive: all other assays above

CCCC(=O)C1(c2ccccc2)CCN(C(=O)[C@@H](Cc2ccc(OC)cc2)NC(=O)[C@@H](N)Cc2cncn2C)CC1
inactive: all assays above

COc1ccc2c(c1)C(C(=O)N(Cc1ccc(N(C)C)cc1)c1ccc(C(C)C)cc1)CCC2 (configuration not stated)
not listed: [11]
inactive: all other assays above

CC(=O)O[C@H]1C[C@H](OC(C)=O)[C@]2(C)[C@H](CC[C@@]34O[C@@H]3C3=C(C)C(=O)O[C@@H]3C[C@H]42)C1(C)C
inactive: all assays above

CC(C)C[C@@H](C(=O)N[C@@H](Cc1ccc(OCc2ccccc2)cc1)C(=O)NC(C)(C)C)N(C)Cc1ccc(C(C)(C)C)cc1
not listed: [11]
inactive: all other assays above

Cc1ccc(-c2ncccn2)c(C(=O)N2C[C@H](COc3ccc(F)cn3)CC[C@H]2C)c1
not listed: [11]
inactive: all other assays above

Clc1ccc(Cn2c(Cc3ccccc3)nc3ccccc32)cc1
not listed: [11]
inactive: all other assays above

Cc1cc(C)cc(-c2cnc3cc(Cl)c(-c4cccc(O)c4)cc3c2OCCCN)c1
inactive: all assays above

CC(=O)OC(C)(C)/C=C/C(=O)C(C)(O)C1C(O)CC2(C)C3CC=C(C(C)(C)C(=O)O)C(CC(=O)O)C3(C)C(=O)CC12C (configuration not stated)
not listed: [11]
inactive: all other assays above

COc1ccc([C@H](Cc2ccncc2)c2ccccc2)cc1OC1CCCC1
inactive: all assays above

Nc1cccc(CNC(=O)c2ccc(Oc3ccc(OCc4cccc(F)c4)cc3)nc2)c1
not listed: [11]
inactive: all other assays above

COc1cc2c(c(OC)c1CC=C(C)C)C[C@H](c1ccc(O)c(CC=C(C)C)c1O)CO2
inactive: all assays above

COC(=O)c1ccc(N2CCN(C)CC2)c(NC(=O)c2cccc(OC)c2)c1
inactive: all assays above
